Compound activity: PubChem BioAssay, National Center for Advancing Translational Sciences (NCATS)
S-ASM inh: blocks human secretory acid sphingomyelinase | placental ASM, HMU-PC fluorogenic substrate, 60 min | AID 504937 | 340,000 compounds, 0.006% hits | Potency, µM (titrated, usually from 57.5 µM), without a hit: at the top dose activity change, negative = inhibition, actives largely listed as inhibitors; also: potency is read from the fitted curve at half-maximal effect
Target sequence (P17405 47-631 limits assumed): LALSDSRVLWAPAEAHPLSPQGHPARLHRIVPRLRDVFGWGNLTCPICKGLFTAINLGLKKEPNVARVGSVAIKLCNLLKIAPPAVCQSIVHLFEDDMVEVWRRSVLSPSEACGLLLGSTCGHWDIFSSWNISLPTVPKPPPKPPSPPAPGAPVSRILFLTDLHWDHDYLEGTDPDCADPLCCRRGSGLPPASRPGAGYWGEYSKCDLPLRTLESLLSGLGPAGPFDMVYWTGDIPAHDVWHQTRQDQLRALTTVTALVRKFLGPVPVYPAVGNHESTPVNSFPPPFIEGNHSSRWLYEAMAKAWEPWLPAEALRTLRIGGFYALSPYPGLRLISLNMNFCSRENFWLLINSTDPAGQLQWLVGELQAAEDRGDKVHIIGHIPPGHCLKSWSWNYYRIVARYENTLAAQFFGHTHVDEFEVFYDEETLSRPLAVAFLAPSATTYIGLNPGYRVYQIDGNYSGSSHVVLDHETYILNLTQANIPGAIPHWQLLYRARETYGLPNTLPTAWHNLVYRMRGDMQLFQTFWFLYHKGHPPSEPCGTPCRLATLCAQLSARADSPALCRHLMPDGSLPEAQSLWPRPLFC
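qHTS format. ASM enzyme prepared from human placenta hydrolyses the fluorogenic substrate HMU-PC0 (9 uM final) over 60 min at 37 °C after a 10 min compound preincubation.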
DT40 TDP1 no CPT: qHTS for Inhibitors of human tyrosyl-DNA phosphodiesterase 1 (TDP1): qHTS in cells in absence of CPT; DT40 Tdp1-/- hTDP1 cells, no CPT, ATP luminescence, 48 h; Potency, µM (titrated, usually from 46.2 µM), without a hit: at the highest dose activity change, negative = growth inhibition, actives largely listed as inhibitors; 420,000 compounds, 15% hits; also: potency is read from the fitted curve at half-maximal effect; % is scaled to controls: 0 for no effect and ±100 for the full control effect; nearly all actives have a fitted effect of over 55% in size
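Chicken DT40 Tdp1-/- cells complemented with human TDP1, screened without camptothecin (DMSO vehicle only), 400 cells/well. Compounds pin-transferred, cells incubated at 37 °C for at least 48 hr. Growth read as ATP-dependent luminescence (CellTiter-Glo, 30 min at RT).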
HepG2 viability: counter-screen for TGF-b inhibitors: cytotoxicity in HepG2 cells; HepG2 CAGA-GFP viability, ATP luminescence, 18 h; Potency, µM (highest dose often 46.1 µM), without a hit: at the top dose activity change, negative = cytotoxicity, most hits filed as cytotoxic; 410,000 compounds, 0.76% hits; AID 588856; also: potency is read from the fitted curve at half-maximal effect
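HepG2 CAGA-GFP cells (1000/well, DMEM with 1% FBS) received compound, then TGF-beta at 500 pg/mL final, and were incubated 18 hours at 37 degrees C. Viability was read by CellTiter-Glo luminescence. Media-only wells were set as complete cell-killing and DMSO as no toxicity.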
DT40 TDP1 CPT: DT40-hTDP1 cell growth loss with CPT | AID 686979 | chicken DT40 Tdp1-/-;hTDP1 cells + 20 nM CPT, ATP luminescence, 48 h | Potency, µM (highest dose often 46.2 µM), inactives show at the top dose activity change, negative = growth inhibition, actives largely listed as inhibitors | 420,000 compounds, 12% hits; also: potency is read from the fitted curve at half-maximal effect; % is scaled to controls: 0 for no effect and ±100 for the full control effect; nearly all actives have a fitted effect of over 55% in size
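Cell growth measured by CellTiter-Glo luminescence after a minimum 48 h, 37 C compound exposure with 20 nM CPT in Tdp1-knockout DT40 cells stably expressing hTDP1, seeded 400/well; qHTS titration format.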
TGFb inhibitor: TGF-b pathway inhibition; 410,000 compounds, 1.2% hits; AID 588855; HepG2 CAGA-GFP TGF-b/SMAD3 reporter, GFP fluorescence, 18 h; TGF-beta stimulated, 500 pg/mL final; Potency, µM (series often up to 46.1 µM), without a hit: top-dose activity, negative = inhibition, most hits filed as inhibitors; also: potency is read from the fitted curve at half-maximal effect; % is scaled to controls: 0 for no effect and ±100 for the full control effect; nearly all actives have a fitted effect of over 65% in size
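HEPG2 CAGA-GFP reporter cells (1000/well, DMEM with 1% FBS) received compounds, then recombinant TGF-beta at 500 pg/mL final for 18 hours at 37 degrees C. Per-cell GFP summed per well was normalised to unstimulated and stimulated DMSO controls before curve fitting.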
IL-1B inflam inh: blocks inflammasome-driven IL-1 beta release; activity change, % at 57.5 µM; AID 743279; 360,000 compounds, 4.7% hits; THP-1 LPS/ATP IL-1B secretion, AlphaLISA, 16 h; stronger effect = lower value; in the data active = activity change below about -50%; inconclusive = mostly about -30% to -49%; also: % is scaled to controls: 0 for no effect and ±100 for the full control effect
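Secreted IL-1B measured by AlphaLISA bead assay after 16 h compound exposure of THP-1 cells; compounds (final up to 57.5 uM) added 1 h before LPS (250 ng/mL) and ATP (1.25 mM) stimulation; lower signal means less secretion.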
* = called active by the depositor; i = inactive; u = inconclusive; x = not tested or not shown; ! = repeats disagree; [ ] = remark or other dose. Shown are actives, neighbours in structure and some others; about 19% of the full set was active somewhere. Unless noted, calls follow the shape of the dose curve; as a rule, active = well fitted curve in the direction sought with a large enough effect; inconclusive = small, poorly fitted or top-dose-only effect, or another doubt; inactive = no such curve, though single readings can be large; an effect the other way counts as inactive or inconclusive.

SMILES | S-ASM inh | DT40 TDP1 no CPT | HepG2 viability | DT40 TDP1 CPT | TGFb inhibitor | IL-1B inflam inh
COc1ccccc1Cn1c(=S)[nH]c2cc(C(=O)N3CC(C)CC(C)C3)ccc2c1=O (stereo not given) | x | u | -10% | u | -21% | u
CC(OC(=O)Cc1c[nH]c2ccccc12)C(=O)N(C)c1ccccc1 (stereo not given) | x | -24% | -9% | u | -5% | -11
Cc1ccc(-c2nc3c(C)cc(Br)cn3c2Cc2cccc(F)c2)cc1 | x | u | x | u | x | 0
Clc1cccc(-c2noc3ncnc(NC4CCCCC4)c23)c1 | x | 26µM* | -5% | 21µM* | 0% | x
COc1ccccc1/C=C/C1(C(=O)NC2CCCC2)CC(=O)N1c1ccc(F)cc1 (stereo not given) | -5% | u | -27% | 18µM* | u | -89*
CCc1cccc(CC)c1N1C(=O)CSCC1=O | x | -7% | 1% | -3% | 2% | 0
COc1cc(OC)c(N(C)S(=O)(=O)c2cccc(C(=O)OCC(=O)N(C)Cc3ccccc3)c2)cc1Cl | -1% | 23µM* | -5% | 16µM* | -19% | 0
CC(C)c1ccc(NC(=O)C2Cc3c(-c4cccc(C(N)=O)c4)ccnc3O2)cc1 (stereo not given) | x | u | -36% | 16µM* | 34% | u
Cc1occc1-c1nnc(SCC(=O)NCCc2ccccc2)n1Cc1ccccc1 | 1% | 21µM* | -5% | u | -21% | u
CCOC(=O)c1ccc(-c2c(-c3cc(OC)c(OC)c(OC)c3)noc2C)cc1F | -14% | 1µM* | 1% | 1.6µM* | 11µM* | 42
O=C(N/N=C/c1ccccc1O)c1ccncc1 | -2% | 3.7µM* | -33% | 4.6µM*! | -5% | 110
Cc1cc(C)c(NC(=O)c2cc(S(=O)(=O)NCCC3=CCCCC3)ccc2F)c(C)c1 | x | u | -32% | u | -15% | x
Cc1c(C(=O)NN2CCN(C)CC2)cccc1[N+](=O)[O-] | -3% | 6% | 1% | 1% | -14% | 12
O=C(N/N=C/C(Br)=C/c1ccccc1)c1ccc([N+](=O)[O-])cc1 | 8% | 4.1µM* | -1% | 4.1µM* | 2% | u
O=C(Cn1nc2ccccc2n1)N1CCOc2ccc(CN3CCc4sccc4C3)cc2C1 | x | -24% | x | -5%[9.04 µM] | x | x
O=C(CN1CCN(C/C=C/c2ccccc2)CC1)Nc1cc([N+](=O)[O-])ccc1Cl | -6% | 26µM* | -65% | u | u | 6
Cn1nc(C(=O)Nc2nnc(C3CC3)s2)c2ccccc2c1=O | 3% | -30% | -1% | u | -9% | u
CC(C)(C)NC(=O)C(c1cc2ccccc2o1)n1c(=O)c(-c2cc3ccccc3[nH]2)nc2ccccc21 (stereo not given) | x | u | x | u | x | 79
CCCCN(CCCC)CP(=O)(c1ccccc1)c1ccccc1 | 3% | 15µM* | -53% | 16µM* | u | -8
O=C(NNC(=S)NC(=O)c1cccc([N+](=O)[O-])c1)c1ccc(O)cc1 | -4% | 5% | 9% | -1% | 9% | 15
CCN1CCN(c2c(Cl)cccc2NC(=O)c2ccco2)CC1 | 6% | u | -6% | -21% | 1% | -68*
O=c1[nH]c(SCc2ccc(OC(F)(F)F)cc2)nc2c1CCC2 | x | u | -37% | u | 5% | 0
O=C(NCCN1CCOCC1)C(=O)c1c[nH]c2ccccc12 | -3% | 8% | 0% | 0% | 28% | 5
O=C(O)c1ccccc1Sc1c([N+](=O)[O-])cc(C(F)(F)F)cc1[N+](=O)[O-] | -4% | u | -34% | u | 6% | -67*
O=C(O)CCN1C(=O)/C(=C2\C(=O)N(Cc3ccc(F)cc3)c3ccccc32)SC1=S | -12% | 15µM* | 6% | 16µM* | 0% | 9
SMILES | S-ASM inh | DT40 TDP1 no CPT | HepG2 viability | DT40 TDP1 CPT | TGFb inhibitor | IL-1B inflam inh
COC(=O)COc1ccc(-c2nnc(Nc3ccc(O)cc3)c3ccccc23)cc1 | x | u | 11µM* | u | u | x
Cc1ccsc1/C=N/NC(=O)c1sccc1C | 0% | u | -33% | u | -6% | 5
COc1ccc(C(=O)Nc2ccc(N3CCN(C)CC3)cc2)cc1[N+](=O)[O-] | -2% | -1% | -26% | 2% | 0% | -7
Cc1ccc(-c2c[n+](CC(=O)Nc3nc(-c4ccccc4)cs3)c3n2CCC3)cc1 | -10% | 18µM* | -11% | 15µM* | 5% | -28
Cc1ccc(-c2nc3ccc(Cl)cn3c2Cc2ccccc2C(F)(F)F)cc1 | x | u | -3% | -26% | u | 18
Cc1c(O)ccc2c(CN3CCN(C/C=C/c4ccccc4)CC3)cc(=O)oc12 | i | u | -6% | u | -19% | -77*
COc1cccc(CN(C)CC(=O)NCc2ccc(F)cc2)c1OC | 9% | -29% | 0% | -23% | 0% | 7
N#CC1=C(SCC(=O)Nc2ccccc2)NC(=O)CC1c1ccco1 (stereo not given) | 1% | 18µM* | -25% | 7.3µM* | -9% | -7
CCOc1ccc(NC(=O)CN2C(=O)C(c3ccc(Cl)cc3)=NC2(C)C)cc1 | x | u | -26% | u | -27% | x
N#CC1(C#N)COC23CCCCC2C1(C#N)C(=N)O3 (stereo not given) | i | 5.8µM* | -22% | 5.8µM* | -5% | -53*
Cc1onc(-c2ccccc2Cl)c1C(=O)c1ccccc1 | 0% | u | 17% | -9% | 4% | x
